These results are taken from PubChem BioAssay AID651658 (Broad Institute, 2012).

The whole screen tested about 340,000 compounds, of which about 5,100 (1.5%) were called active.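 How the source made its calls: active means mean Tm shift, scaled 0 neutral to 100 positive control, at about 1.3% or above, every replicate too (limit read from the data); inconclusive means no clear call, values can overlap the other calls; inactive means the rest.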 For the sample, actives were picked, then their nearest neighbours and some compounds at random.

In the experiment the target is Fibroblast growth factor 22 (Homo sapiens) (UniProt Q9HCT0). Put plainly: FGF22 ligand-induced thermal stabilization – biophysical, thermal shift, single point, FGF22 synaptogenesis inhibitor project, primary screen (AID 651658). The note with it: recombinant FGF22 thermal shift, SYPRO orange fluorescence; at 9.99 µM; stronger effect = higher value; percent of sucrose octasulfate shift, DMSO zero.
Sequence of Fibroblast growth factor 22 (Homo sapiens) (Q9HCT0 whole entry, looked up): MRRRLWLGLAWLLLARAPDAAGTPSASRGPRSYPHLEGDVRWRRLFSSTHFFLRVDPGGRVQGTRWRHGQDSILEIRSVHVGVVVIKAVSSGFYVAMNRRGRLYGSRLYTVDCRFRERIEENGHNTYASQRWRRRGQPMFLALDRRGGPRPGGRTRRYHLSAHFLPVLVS
On to `Cc1ccccc1S(=O)(=O)N1C[C@@H]2N[C@H](C1)C2c1ccc(-c2cccc(C(=O)N(C)C)c2)cc1` (stereo not given in full), for which the activity (Tm shift, normalised) is 0.138% (inactive). As for `COc1ccc(N2CCN(C(=O)COC(=O)c3cccc(S(=O)(=O)Nc4ccccc4OC)c3)CC2)cc1`, the figure is -0.159% (inactive); as for `Cc1ccc(NC(=O)CSc2nnc(CNC(=O)c3ccccc3F)o2)cc1`, 44% (active); as for `O=C(Nc1ccc(F)cc1)N1CCCCN2[C@H](CO)[C@H](c3ccc(-c4ccncc4)cc3)[C@@H]2C1`, -0.055% (inactive). As for `CCN1CCN(CC(=O)Nc2sc3c(c2C#N)CCC3)CC1`, the figure is -0.078% (inactive); as for `Cc1ccc(-c2ccc3c(c2)O[C@H](CN(C)C(=O)CC2CC2)[C@@H](C)CN([C@H](C)CO)S3(=O)=O)cc1`, -0.566% (inactive). Then `Clc1cc(-c2ccc(/C=N/n3cnnc3)o2)ccc1Br`, with 43.6% (active); and `C=CCN1C2CCCC1CC(NC(=S)Nc1cccc(OC)c1)C2` (stereo not given), with 43.2% (active).

Take `C=CCc1ccccc1OCC(O)CN1CCN(CCO)CC1` (stereo not given): the activity (Tm shift, normalised) was -0.051% (inactive). As for `Cc1ccccc1NC(=O)NC1(C(=O)N2CCCC2)CCCCC1`, the figure is 43.5% (active); as for `CN1c2ccc(C3=CCCCC3)cc2[C@@H]2[C@@H](CCN2S(=O)(=O)c2ccccc2F)[C@H]1CO`, -0.132% (inactive); as for `O=C(NCCc1c[nH]c2ccccc12)C(=O)NCC1CCCO1` (stereo not given), 1.53% (active).

Turning to `CC(CC(=O)O)CC(=O)NNC(=O)c1cccc(Br)c1` (stereo not given), the activity (Tm shift, normalised) was -0.089% (inactive). Then `COc1ccc(-c2cc(C(=O)NC(Cc3c[nH]c4ccccc34)C(=O)O)c(C)o2)cc1OC` (stereo not given), with 1.25% (inactive). As for `Cc1ccc(S(=O)(=O)NCCC(=O)Nc2ccc(C)c(Cl)c2)cc1C`, the figure is 1.75% (active); as for `Cc1ccc(S(=O)(=O)N(Cc2ccccc2)c2ccccn2)cc1[N+](=O)[O-]`, -0.192% (inactive). As for `O=C(CSc1ccc(-c2ccccc2)nn1)NCC1CCCO1` (stereo not given), the activity (Tm shift, normalised) was -0.177% (inactive).

`CCNC(=O)C[C@@H]1CC[C@@H](NC(=O)NC2CCCCC2)[C@H](CO)O1`: the activity (Tm shift, normalised) was -0.281% (inactive). `CCOc1cc(NC(=O)Nc2ccccc2)c(OCC)cc1NC(=O)CC`: the activity (Tm shift, normalised) is -0.075% (inactive). Then `CS(=O)(=O)N1CCN(C(=O)CSc2ccccc2)CC1`, with -0.196% (inactive). Then `O=C(Nc1cccc(F)c1)N[C@@H]1CC[C@@H](CCn2cc(Cc3ccccc3)nn2)O[C@@H]1CO`, with 0.097% (inactive); and `Nc1nonc1-n1nnc(C(=O)N/N=C/C2CCCCC2)c1-c1ccccc1`, with 0.34% (inactive); and `CC1CN(C(=O)COC(=O)c2cccc(NS(=O)(=O)c3ccccc3)c2)CC(C)O1` (stereo not given), with 43% (active). With `Cc1cc(Cl)ccc1OCCCC(=O)Nc1cccc(-n2cnnn2)c1`, the activity (Tm shift, normalised) was 0.032% (inactive). For `Cn1c(=O)n(C)c2cc(S(=O)(=O)Nc3ccc(F)cc3)ccc21`, the activity (Tm shift, normalised) was -0.198% (inactive). Then `CNC(=O)C[C@H]1C(=O)N(c2ccc(OC)cc2)C[C@@H]1Cc1ccccc1`, with 43.3% (active); and `COc1ccc(-c2ccc([C@@H]3[C@@H](CO)N4C(=O)CN(Cc5ccccc5)C[C@@H]34)cc2)cc1`, with -0.039% (inactive). As for `O=C(CSCc1ccccc1)Nc1ccccc1`, the figure is -0.128% (inactive); as for `Cc1cc(C)n(CC(=O)Nc2ccc([N+](=O)[O-])cc2)n1`, -0.311% (inactive). As for `Cc1ccc(S(=O)(=O)N2CCCCC2)cc1C(=O)N(C)CC(=O)Nc1cccc(F)c1`, the figure is -0.088% (inactive); as for `O=C(c1ccccc1F)N1CC(=O)N2[C@H](C1)[C@H](c1ccc(-c3ccc(F)cc3)cc1)[C@@H]2CO`, 1.26% (active). Consider `CC(=O)NC[C@H]1[C@H](c2ccccc2)[C@@H](CO)N1C(=O)Cc1cccnc1`, for which the activity (Tm shift, normalised) is -0.409% (inactive). Then `CC(C)NC(=O)N(C)C[C@@H]1OCCCC[C@@H](C)Oc2ccc(NC(=O)NC3CCCCC3)cc2C(=O)N([C@@H](C)CO)C[C@@H]1C`, with -0.284% (inactive); and `C[C@@H]1CCCCO[C@@H](CN(C)Cc2ccc(C(=O)O)cc2)[C@H](C)CN([C@@H](C)CO)C(=O)c2cc(NC(=O)Nc3ccc(C(F)(F)F)cc3)ccc2O1`, with -0.357% (inactive). As for `Cc1ccc(C(=O)N/C(=C/c2cccs2)C(=O)N2CCCCC2)cc1`, the figure is 0.095% (inactive); as for `COc1ccc2c3c(n(C)c2c1)[C@@H](CO)N(C(=O)C1CC1)CC31CN(C(=O)C2CCOCC2)C1`, -0.006% (inactive); as for `COc1cc(OC)cc(-c2nnc(N(C)C(=O)c3ccncc3)s2)c1`, -0.259% (inactive).

`Cc1ccc(S(=O)(=O)Nc2ccc3c(c2)C(=O)N(C)[C@@H]2CC[C@@H](CC(=O)O)O[C@H]2CO3)cc1`: the activity (Tm shift, normalised) was -0.106% (inactive).

Regarding `CS(=O)(=O)N1[C@H](C#N)[C@H](c2ccccc2-c2ccc(F)cc2)[C@@H]1CO`, the activity (Tm shift, normalised) is 0.124% (inactive). As for `Cc1cccc(CN2CCN(C3CN(Cc4cn(Cc5cc(C)cc(C)c5)nn4)S(=O)(=O)C3)CC2)c1` (stereo not given), the figure is -0.326% (inactive); as for `O=C(O)CSCC(=O)Nc1ccc(C(F)(F)F)cc1`, 43% (active); as for `COc1ccc(Cc2nnc(SCC(=O)c3cccc([N+](=O)[O-])c3)n2C)cc1`, 0.217% (inactive). As for `COc1ccc2c3c([nH]c2c1)[C@H](CO)N(C(=O)c1ccccc1)CC31CCN(S(=O)(=O)c2cccs2)CC1`, the figure is -0.133% (inactive). With `O=C(CC(=O)c1cccnc1)c1ccccc1`, the activity (Tm shift, normalised) was -0.031% (inactive). Then `CCc1ccccc1NC(=O)CN(C)S(=O)(=O)c1ccc2c(c1)c(=O)n(C)c(=O)n2C`, with -0.036% (inactive); and `CC(C)NC(=O)N1[C@H](CNC(=O)CN(C)C)[C@@H](c2ccccc2)[C@@H]1CO`, with -0.154% (inactive); and `COc1cc(C=NNC(=O)c2cccnc2)ccc1OC(=O)c1ccccc1F`, with -0.02% (inactive). Then `CCc1ccccc1NC(=O)Cc1cn(C)c2ccccc12`, with 43.6% (active); and `C[C@@H]1CCCCO[C@@H](CN(C)Cc2ccccc2)[C@H](C)CN([C@H](C)CO)C(=O)c2cc(NC(=O)Nc3cccc4ccccc34)ccc2O1`, with -0.579% (inactive); and `CCOc1c(OC)cccc1C(=O)NCC1(c2ccccc2)CCCC1`, with -0.318% (inactive).
